Measured values reported in PubChem BioAssay AID1159580 (chemical genetic matrix, 2015).
Screen size: about 5,500 compounds; about 2,000 (36%) were called active. About 18% were inconclusive and are not listed. Cut-off read from the data, not from the text of the source: active = normalized growth mostly below about 0.91 (no sharp cut-off); inconclusive = no clear call, values can overlap the other calls; inactive = mostly above about 0.92. This is one part of the list.

Assay: chemical genetic growth profiling, strain panel (AID 1159580);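 note: tested at 20 µM; growth read once vehicle control cultures reached saturation at 30 °C; 1 = growth at the plate median or of vehicle wells; lower values mean less growth of the strain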
Details: S. cerevisiae deletion strains, growth OD

Measured: normalized growth

CC1(C)C(=O)N(CCN2CCC(C(=O)c3ccc(F)cc3)CC2)c2ccccc21
inactive: locus YAL013W, strain DEP1, hits give low values 0.998 | locus YAL040C, strain CLN3, hits give low values 1.01 | locus YCL061C, strain MRC1 (second series), hits give low values 0.999 | locus YDR150W, strain NUM1, hits give low values 0.998 | locus YDR363W, strain ESC2, hits give low values 0.992 | locus YER002W, strain NOP16, hits give low values 1.01 | locus YGR229C, strain SMI1, hits give low values 0.993 | locus YNL128W, strain TEP1, hits give low values 1.03 | locus YNL175C, strain NOP13, hits give low values 1.02 | locus YNL197C, strain WHI3, hits give low values 1.02 | locus YNL224C, strain SQS1, hits give low values 1.02 | locus YNL322C, strain KRE1, hits give low values 1 | locus YOR083W, strain WHI5 (second series), hits give low values 0.969 | locus YPL055C, strain LGE1, hits give low values 0.982

CC1C(c2ccccc2)N(C)C(c2ccccc2)CC1(O)c1ccc(F)cc1 (stereo not given)
inactive: locus YAR019C, strain CDC15, hits give low values 0.988 | locus YBL105C, strain PKC1, hits give low values 0.991 | locus YBR135W, strain CKS1, hits give low values 0.99 | locus YBR136W, strain MEC1, hits give low values 0.994 | locus YBR160W, strain CDC28, hits give low values 0.995 | locus YDL017W, strain CDC7, hits give low values 0.997 | locus YDL028C, strain MPS1, hits give low values 1 | locus YDL101C, strain DUN1, hits give low values 0.986 | locus YDL108W, strain KIN28, hits give low values 1.01 | locus YDL132W, strain cdc53, hits give low values 0.989 | locus YDL214C, strain PRR2, hits give low values 0.976 | locus YDR052C, strain DBF4, hits give low values 0.995 | locus YDR054C, strain cdc34, hits give low values 0.993 | locus YDR226W, strain ADK1, hits give low values 0.992 | locus YDR477W, strain SNF1, hits give low values 0.992 | locus YER123W, strain YCK3, hits give low values 0.934 | locus YER133W, strain GLC7, hits give low values 0.995 | locus YFL009W, strain cdc4, hits give low values 0.989 | locus YFL029C, strain CAK1, hits give low values 0.99 | locus YFR003C, strain YPI1, hits give low values 0.999 | locus YFR019W, strain FAB1, hits give low values 0.996 | locus YFR028C, strain CDC14, hits give low values 0.984 | locus YGR040W, strain KSS1, hits give low values 0.997 | locus YGR052W, strain FMP48, hits give low values 1.11 | locus YGR092W, strain DBF2, hits give low values 0.968 | locus YHR079C, strain IRE1, hits give low values 1.14 | locus YHR082C, strain KSP1, hits give low values 1.13 | locus YHR205W, strain SCH9, hits give low values 0.979 | locus YIL147C, strain SLN1, hits give low values 1 | locus YJL095W, strain BCK1, hits give low values 1.1 | locus YJL128C, strain PBS2, hits give low values 0.952 | locus YJL157C, strain FAR1, hits give low values 0.972 | locus YJR016C, strain ILV3, hits give low values 0.989 | locus YJR066W, strain TOR1 (second series), hits give low values 0.983 | locus YJR066W, strain TOR1, hits give low values 1.13 | locus YKL048C, strain ELM1, hits give low values 0.982 | locus YKL067W, strain YNK1, hits give low values 0.98 | locus YKL101W, strain HSL1, hits give low values 0.99 | locus YKL193C, strain SDS22, hits give low values 0.994 | locus YKL203C, strain TOR2, hits give low values 1.06 | locus YLR113W, strain HOG1, hits give low values 1.04 | locus YLR133W, strain CKI1, hits give low values 0.98 | locus YLR403W, strain SFP1, hits give low values 0.99 | locus YML070W, strain DAK1, hits give low values 0.973 | locus YMR001C, strain CDC5, hits give low values 0.982 | locus YMR205C, strain PFK2 (second series), hits give low values 0.989 | locus YMR277W, strain FCP1, hits give low values 0.997 | locus YNL006W, strain LST8, hits give low values 0.977 | locus YNL020C, strain ARK1, hits give low values 0.984 | locus YNL161W, strain CBK1, hits give low values 1 | locus YNL183C, strain NPR1, hits give low values 1.14 | locus YNL207W, strain RIO2, hits give low values 0.999 | locus YNL222W, strain SSU72, hits give low values 0.99 | locus YNL307C, strain MCK1 (second series), hits give low values 0.987 | locus YOL078W, strain AVO1, hits give low values 0.992 | locus YOL136C, strain PFK27, hits give low values 0.99 | locus YOR061W, strain CKA2, hits give low values 0.972 | locus YOR119C, strain RIO1, hits give low values 1.04 | locus YOR231W, strain MKK1, hits give low values 1.1 | locus YOR329C, strain SCD5, hits give low values 0.992 | locus YPL031C, strain PHO85, hits give low values 0.984 | locus YPL153C, strain RAD53, hits give low values 0.983 | locus YPL204W, strain HRR25, hits give low values 1 | locus YPL209C, strain IPL1, hits give low values 1 | locus YPL256C, strain CLN2, hits give low values 1.1 | locus YPR025C, strain CCL1, hits give low values 0.995 | locus YPR106W, strain ISR1, hits give low values 0.999 | locus YPR111W, strain DBF20, hits give low values 0.99 | strain NNK1, hits give low values 0.998 | strain TSCII, hits give low values 0.987
active: locus YHR030C, strain SLT2, hits give low values 1.26 [resistant]
